Experimental data from PubChem BioAssay AID493203 (National Center for Advancing Translational Sciences (NCATS), 2011).
Results filed as inconclusive are left out. The source made the active and inactive calls. The call rests on the fitted dose curve; in most records, active means well fitted activation curve with a large enough effect; inconclusive means small, poorly fitted or top-dose-only effect; inactive means flat fitted curve, though single readings scatter.

Test: qHTS Assay for NPC1 Promoter Activators: Initial hit validation from the primary screen
Details: Huh7 NPC1 promoter-luciferase reporter, luminescence, 24 h; series mostly up to 46.1 µM
In short: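 Promoter activation measured as luciferase luminescence (Amplite reagent, 10 minutes ambient) after 24 hours' compound exposure at 37C. Cells: NPC1-luciferase Huh7, 1500 per well, reduced-serum OP-MEM I plus 10% FBS.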
Potency means the concentration at half of the fitted maximal effect.

Potency, active:
O=C(CSc1nnc(-c2ccccn2)o1)Nc1ccccc1F 1120 nM
Cc1nc(-c2ccccn2)sc1C(=O)Nc1ccc(F)cc1F 15800 nM
O=C(CCS(=O)(=O)c1ccccc1)Nc1ccc(-c2nc3ccccc3s2)cc1 158 nM
CCOC(=O)c1csc(COc2ccc(OC)cc2)n1 705 nM
O=C(CSc1nnc(-c2ccc([N+](=O)[O-])cc2)o1)Nc1ccccn1 628 nM
Cc1cc(C)c2c(N)c(C(=O)Nc3ccc([N+](=O)[O-])cc3)sc2n1 396 nM
CC(=O)Nc1ccc(-c2csc(Nc3ncccn3)n2)cc1 499 nM
COc1ccccc1C(=O)Nc1nnc(SCC(=O)NC2CCCC2)s1 705 nM
O=C(c1cc2cc(Br)ccc2[nH]1)N1CCc2ccccc21 12500 nM
O=C(Nc1ccc(-c2nc3cccnc3s2)cc1)c1ccc(Cl)nc1 1250 nM
CC(C)(C)C(=O)N/C(N)=N/c1nc2ccccc2o1 499 nM
CCc1cc(C(=O)Nc2ccccc2)cs1 2230 nM
CCCCCCOc1ccc(OC(=O)c2cccnc2)cc1 19900 nM
CCOC(=O)c1ccc(-c2nnc(-c3ccc(Cl)cc3Cl)o2)cc1 2500 nM
COC(=O)CSc1nc2cc3c(cc2cc1C#N)OCO3 315 nM
COc1ccc(-c2csc(Nc3ncccn3)n2)cc1C 250 nM
O=C(Nc1nc2ccc(F)cc2s1)c1ccc(N2CCCC2=O)cc1 141 nM

Potency, inactive:
Cc1ccccc1NC(=O)Cc1nc(COC(=O)CC(C)c2ccccc2)cs1 (centres undefined)
Cc1ccc(NC(=O)c2ncc(Cl)c(Cl)c2Cl)cc1C
O=C(C[N+]1(CC#Cc2ccccc2)CCCCC1)c1ccccc1
Fc1ccc(-c2nc3nc4ccccc4nc3n2Cc2ccco2)cc1
COc1ccccc1CNC(=O)COc1ccc(C)cc1
CC(C)C(NC(=O)c1ccc([N+](=O)[O-])cc1Cl)C(=O)N1CCCC1 (centres undefined)
CC(=O)Nc1ccc(NC(=O)COc2ncnc3ccccc23)cc1
COc1cccc(C2Nc3ccccc3NC3=C2C(=O)CC(C)(C)C3)c1 (centres undefined)
CCCCn1c(Nc2ccc(OC)cc2)nc2ccccc21
Cc1cc(C)cc(N(CC(=O)NC2CCCC2)C(=O)CNC(=O)c2ccco2)c1
S=C1NCN(CCc2ccccc2)CN1Cc1ccccc1
O=C(NCCc1c[nH]c2ccccc12)C(=O)NCC(c1ccco1)N1CCN(c2ccccc2F)CC1 (centres undefined)
COc1ccccc1OCCCC(=O)NCc1ccco1
Nc1ccccc1C(=O)N/N=C1/C2CN3CCN(C2)CC1(Cc1ccccc1)C3
Cc1c(C(O)CN2CCN(Cc3ccc4c(c3)OCO4)CC2)c2ccccc2n1C (centres undefined)
Cc1cccc(NC(=O)CSc2nc3ccccc3o2)c1
CC(Sc1nnc(C(F)(F)F)n1C)C(=O)Nc1ccc(S(N)(=O)=O)cc1 (centres undefined)
